Sampled rows, rich in hits. Any-hit rate of the full collection: about 1.2%.
PolyA inh: polyadenylation inhibitors in yeast reporter cells, primary screen, luminescence, S. cerevisiae | S. cerevisiae SKY197-pL101 polyadenylation reporter, beta-gal luminescence; efflux-impaired pdr1/pdr3 knockout yeast; score 100 = 6 SD above DMSO | activity score, % at 12 µM | 0.02% of 300,000 active | AID 1875, 2009;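 active means lowest replicate activity score at least 50, where 100 means six control SD above control mean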;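 further: yeast exposed to compound for 9 h at 30 °C; higher score means more reporter readthrough which indicates perturbed polyadenylation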
A3A deaminase: APOBEC3A ssDNA deaminase inhibitors, primary screen, selectivity assay for APOBEC3G inhibitor project, biochemical, FAM/TAMRA oligo cleavage fluorescence. DNA dC->dU-editing enzyme APOBEC-3A (Homo sapiens), P31941. recombinant A3A, FAM/TAMRA ssDNA deamination fluorescence. inhibition, % at 20 µM. 0.41% of 330,000 active. AID 493011, 2011;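 active means at least 40% inhibition at 20 µM here, with at most 30% in a related deaminase screen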;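 further: plate controls were A3A with DMSO for no effect and wells lacking A3A enzyme for full effect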
A3G deaminase: APOBEC3G DNA deaminase inhibitors, primary screen, biochemical, fluorescence, single-stranded DNA substrate, uHTS | recombinant A3G, ssDNA deamination FAM/TAMRA fluorescence | DNA dC->dU-editing enzyme APOBEC-3G (Homo sapiens), Q9HC16 | 0.28% of 330,000 active | AID 493012, 2011 | inhibition, % at 20 µM;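 active means inhibition of at least 40% at 20 µM, with no more than 30% in the related APOBEC3A deaminase screen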;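 further: plate controls were DMSO wells with A3G for no effect and wells lacking A3G enzyme for full effect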
Target sequence (Q9HC16 whole entry, looked up): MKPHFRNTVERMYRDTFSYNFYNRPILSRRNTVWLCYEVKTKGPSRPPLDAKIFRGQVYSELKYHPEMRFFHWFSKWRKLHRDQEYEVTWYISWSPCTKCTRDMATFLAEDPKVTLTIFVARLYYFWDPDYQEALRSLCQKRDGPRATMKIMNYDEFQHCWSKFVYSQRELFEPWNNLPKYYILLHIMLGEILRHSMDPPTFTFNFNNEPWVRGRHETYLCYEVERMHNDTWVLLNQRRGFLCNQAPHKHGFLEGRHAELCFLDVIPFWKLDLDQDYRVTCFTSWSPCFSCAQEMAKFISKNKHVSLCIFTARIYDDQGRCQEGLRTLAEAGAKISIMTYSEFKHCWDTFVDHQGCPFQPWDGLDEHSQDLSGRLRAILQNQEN
NALP1 yeast inh: NALP1 inflammasome inhibitors in reconstituted yeast, colorimetric, S. cerevisiae, triplicate retest | inhibition, % at 10 µM | 0.61% of 280,000 active | S. cerevisiae NALP1/ASC/caspase-1 growth, X-gal OD620, 72 h; in the data active means inhibition mostly above about 24%, no sharp cut-off; inactive means mostly below about 32%
The depositor's hits bear a star; · = no result shown.

SMILES	PolyA inh	A3A deaminase	A3G deaminase	NALP1 yeast inh
CNc1nc(SCc2ccc(C)cc2)nc2c1CCCC2	-1	-3	-2	99*
O=C(COC(=O)/C=C/c1cccs1)NC(c1ccccc1)c1ccccc1	150*	-2	-2	29
O=C(COC(=O)/C=C/c1cccs1)Nc1nc(-c2ccccc2)cs1	27	0	-3	63*
CN1CCN(c2ccc(NC(=O)c3cccc(OCc4ccccc4)c3)cc2)CC1	6	-9	-11	31*
O=c1c(-c2nnc(SCc3ccc(Cl)cc3)o2)cccn1Cc1ccccc1	7	1	-3	25*
O=c1[nH]c(SCc2nc3ccccc3c(=O)n2-c2ccccc2)nc2ccccc12	-14	2	0	12
Cc1ccc(/C=N/NC(=O)CN2CCN(Cc3ccccc3)CC2)o1	7	-3	-9	45*
C/C(=N\NC1=NCCN1)c1ccccc1	25	0	-5	7
CC(C)(C)c1ccc(C(=O)NC(=S)NNC(=O)COc2ccccc2)cc1	2	-3	-5	-2
Cn1nnnc1SCC(=O)Nc1ccc(Br)cc1Br	·	0	-5	·
COC(=O)c1ccc2c(c1)C(C)(C)C(/C=C/c1ccc(O)cc1)=[N+]2C	-32	24	17	52*
CCN1CCN(c2ccc(S(=O)(=O)N3CCCCC3)cc2NC(=O)Cc2ccccc2F)CC1	-11	3	-14	·
CCOC(=O)c1c(C)n(-c2ccccc2)c2ccc(OCCN(C)C)cc12	-16	-1	3	44*
CCc1c(C2(O)CCCCC2)[nH]c2cnccc12	·	1	-10	·
O=C(CN1CCCC1)N/N=C/c1ccc(-c2cccc(Cl)c2)o1	2	-5	-7	32*
O=C(Nc1cccc(C(F)(F)F)c1)Oc1ccc(Cl)c2cccnc12	9	·	·	48*
Cc1ccc(S(=O)(=O)N(CC(=O)NCc2ccncc2)Cc2ccc(F)cc2)cc1	0	3	-4	8
CCOc1ccc(S(=O)(=O)Nc2ccc(C(=O)N/N=C(\C)c3ccc(-n4ccnc4)cc3)cc2)cc1	6	-1	1	35*
CSCC(C)N1CCC(n2nccc2NC(=O)CCOc2ccccc2)CC1 (stereo not given)	2	0	12	4
O=C1NC(=Nc2ccccc2)S/C1=C\c1cccs1	-1	-4	-8	·
CCCCc1nc(NCCO)c(C#N)c2c1CCCC2	-29	-3	2	2
O=C(NCc1ccccc1F)c1cc(=O)[nH]c2ccccc12	11	2	-3	8
COc1cc(CNC(C)(C)CO)cc(Br)c1OCc1ccc(Cl)cc1Cl	-5	-2	-4	58*
O=C(N1CCN(c2ccccn2)CC1)C(Cl)(Cl)Cl	-16	1	5	55*
CCN(CC)S(=O)(=O)c1ccc(C(=O)NCC(=O)NCCCc2ccccc2)cc1	23	1	-5	-2
SMILES	PolyA inh	A3A deaminase	A3G deaminase	NALP1 yeast inh
COc1cc(/C=N/n2c(-c3cc(C)[nH]n3)n[nH]c2=S)cc(OC)c1O	4	-1	38	0
Cc1ccc(C(=O)Nc2cc(C(F)(F)F)ccc2-n2cncn2)o1	·	1	2	·
c1ccc(CCNc2c3c(nc4ncnn24)CCC3)cc1	21	8	-4	25*
Cc1nn(CC(=O)N2CCC(N3CCCCC3)CC2)c(=O)c2c1sc1ccccc12	18	-3	-4	8
O=C(/C=C/c1ccc2c(c1)OCO2)c1cccnc1	13	-4	-10	19
CNC(=S)N/N=C/c1cc(Br)cc(Br)c1O	-35	-3	-5	54*
Nc1nc(SCC(=O)c2cc3ccccc3o2)n[nH]1	28	-3	-5	22*
Cc1ccc(Nc2cc(C)nc(NCc3ccccc3)n2)cc1	-1	-5	-5	51*
COc1cc2c(cc1OC)C(c1ccccc1Cl)N(C)CC2 (stereo not given)	2	-7	-9	16
Cc1ccc(C)c(N(CC(=O)N/N=C/c2ccc(-c3ccc([N+](=O)[O-])cc3)o2)S(=O)(=O)c2ccccc2)c1	-9	-2	-5	-11
C=CS(=O)(=O)c1ccc(Oc2ccc(S(=O)(=O)C=C)cc2)cc1	-44	5	-8	75*

Screens (PubChem BioAssay)
